In PubChem BioAssay (NCI):
The panel holds about 79,000 compounds, 15% with a hit somewhere; the sample as a whole holds those more often. A number with no mark means an inactive call. Activity calls are given as the source filed them. Rule as the data show it: active = growth inhibition above about 70%; inactive = the rest.

What was measured:
[1] = NCI Yeast Anticancer Drug Screen. Data for the rad52 strain (AID 147);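 also: 0% = growth of vehicle-treated control cultures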; conditions: S. cerevisiae rad52 mutant growth inhibition, hits give high values
Procedure, shortened: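 Measured: yeast growth inhibition. System: strain with a defined DNA damage repair alteration. Reference: vehicle-treated control cultures.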

[2] = NCI Yeast Anticancer Drug Screen. Data for the wt1 strain (AID 149);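 also: 0% = growth of vehicle-treated wt1 cultures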; conditions: S. cerevisiae wt1 strain (SPY 50644) growth inhibition, hits give high values
Procedure, shortened: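 wt1 strain grown with compound or vehicle; inhibition taken from the growth difference.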

[3] = NCI Yeast Anticancer Drug Screen. Data for the rad50EPP+ strain (AID 151);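 also: 0% = growth of vehicle-treated control cultures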; conditions: S. cerevisiae rad50 mutant strain, hits give high values
Procedure, shortened: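 One strain with a rad50 alteration (rad50EPP+) was compound-treated, its growth then compared to that of vehicle controls.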

[4] = NCI Yeast Anticancer Drug Screen. Data for the mgt1 strain (AID 153); conditions: S. cerevisiae mgt1 mutant growth inhibition, hits give high values
Procedure, shortened: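 After exposure of the mgt1 yeast mutant to compound, growth was measured and reported as inhibition compared with vehicle controls.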

[5] = NCI Yeast Anticancer Drug Screen. Data for the rad50 strain (AID 155);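 also: 0% = growth of vehicle-only cultures of the same strain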; conditions: S. cerevisiae rad50 strain growth inhibition, hits give high values
Procedure, shortened: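 DNA repair mutant yeast, compound exposure, growth read-out; inhibition is taken relative to vehicle.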

[6] = NCI Yeast Anticancer Drug Screen. Data for the mec2-1 strain (AID 157); conditions: S. cerevisiae mec2-1 strain, hits give high values
Procedure, shortened: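 Test agents were screened against the mec2-1 yeast strain, with defined DNA repair or cell cycle alteration. Growth was scored as inhibition against vehicle-only controls.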

[7] = NCI Yeast Anticancer Drug Screen. Data for the rad14 strain (AID 159);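 also: 0% = growth of vehicle-treated control cultures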; conditions: S. cerevisiae rad14 strain growth inhibition, hits give high values
Procedure, shortened: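 DNA repair-defective yeast, compound-exposed; % growth inhibition derived by comparison with vehicle-treated controls.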

[8] = NCI Yeast Anticancer Drug Screen. Data for the sgs1 mgt1 strain (AID 161);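 also: 0% = growth of cultures given vehicle only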; conditions: S. cerevisiae sgs1 mgt1 strain, hits give high values
Procedure, shortened: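 Inhibition of yeast growth, normalised to vehicle-treated controls, is reported for a strain bearing genetic alterations in DNA damage repair.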

[9] = NCI Yeast Anticancer Drug Screen. Data for the CLN2oe strain (AID 163);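 also: 0% = growth of vehicle-only control cultures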; conditions: S. cerevisiae CLN2oe strain, hits give high values
Procedure, shortened: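 Here, growth inhibition in a cell-cycle-altered yeast strain after compound exposure was quantified against vehicle control growth.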

[10] = NCI Yeast Anticancer Drug Screen. Data for the cln2 rad14 strain (AID 165);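 also: 0% = growth equal to vehicle treated cultures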; conditions: S. cerevisiae cln2 rad14 strain, hits give high values
Procedure, shortened: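 Growth of compound-exposed yeast (cln2 rad14 genotype) measured and expressed as inhibition relative to vehicle.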

[11] = NCI Yeast Anticancer Drug Screen. Data for the bub3 strain (AID 167); conditions: S. cerevisiae bub3 mutant strain, hits give high values
Procedure, shortened: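 In this screen, a yeast mutant lacking normal mitotic checkpoint function is challenged with compound. Relative growth versus vehicle gives the inhibition value.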

[12] = NCI Yeast Anticancer Drug Screen. Data for the wt2 strain (AID 169);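 also: 0% = growth of vehicle-treated yeast cultures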; conditions: S. cerevisiae wt2 strain growth inhibition, hits give high values
Procedure, shortened: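 Genetically defined yeast strains from a DNA-repair/cell-cycle panel were used. Compound-exposed yeast growth was measured, and the inhibition was calculated relative to vehicle treatment.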

[13] = NCI Yeast Anticancer Drug Screen. Data for the mlh1 strain (AID 171);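 also: 0% = growth of vehicle-treated control cultures of the same strain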; conditions: S. cerevisiae mlh1 strain growth inhibition, hits give high values
Procedure, shortened: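 Here the genetically defined yeast mutant is grown with each compound, and the extent to which its growth falls below that of vehicle-exposed cells is reported.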

[14] = NCI Yeast Anticancer Drug Screen. Data for the sgs1 strain (AID 173);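 also: 0% = growth of vehicle-only control cultures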; conditions: S. cerevisiae sgs1 mutant, hits give high values
Procedure, shortened: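 Relative growth inhibition, referenced to vehicle, was determined in a yeast strain with a defined alteration affecting DNA damage repair or cell cycle control after compound exposure.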

[15] = NCI Yeast Anticancer Drug Screen. Data for the mlh1 rad18 strain (AID 175); conditions: S. cerevisiae mlh1 rad18 strain growth inhibition, hits give high values
Procedure, shortened: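 In this whole-cell yeast screen, a strain with altered DNA damage repair is challenged with compound, and its growth is measured against matched vehicle-treated controls.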

[16] = NCI Yeast Anticancer Drug Screen. Data for the rad18 strain (AID 177); conditions: S. cerevisiae rad18 mutant growth inhibition, hits give high values
Procedure, shortened: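 Screen uses a yeast strain with a defined lesion in DNA damage repair; compound effect is read as loss of growth compared to untreated vehicle cultures.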

[17] = at 5.0 µM (retest, dose inferred, filed as 0.5)
[18] = at 50.0 µM (retest, dose inferred, filed as 5.0)

CCCCCCCC/C=C\CCCCCCCCN
growth inhibition ([1]; at 1.2 µM): 4%
growth inhibition ([1]; at 3.7 µM): 0%
growth inhibition ([1]; at 11.0 µM): -10%
growth inhibition ([1]; at 33.0 µM): 98% (active)
growth inhibition ([1]; at 100.0 µM): 97% (active)
growth inhibition ([2]; at 1.2 µM): 13%
growth inhibition ([2]; at 3.7 µM): 17%
growth inhibition ([2]; at 11.0 µM): 9%
growth inhibition ([2]; at 33.0 µM): 98% (active)
growth inhibition ([2]; at 100.0 µM): 98% (active)
growth inhibition ([3]; at 1.2 µM): 17%
growth inhibition ([3]; at 3.7 µM): 21%
growth inhibition ([3]; at 11.0 µM): 21%
growth inhibition ([3]; at 33.0 µM): 96% (active)
growth inhibition ([3]; at 100.0 µM): 97% (active)
growth inhibition ([4]; at 1.2 µM): 18%
growth inhibition ([4]; at 3.7 µM): 30%
growth inhibition ([4]; at 11.0 µM): 22%
growth inhibition ([4]; at 33.0 µM): 99% (active)
growth inhibition ([4]; at 100.0 µM): 98% (active)
growth inhibition ([5]; at 1.2 µM): -1%
growth inhibition ([5]; at 3.7 µM): -7%
growth inhibition [5, 17]: 30%
growth inhibition ([5]; at 11.0 µM): -15%
growth inhibition ([5]; at 33.0 µM): 96% (active)
growth inhibition [5, 18]: 64%
growth inhibition ([5]; at 50.0 µM): 91.2% (active)
growth inhibition ([5]; at 100.0 µM): 96% (active)
growth inhibition ([6]; at 1.2 µM): 1%
growth inhibition ([6]; at 3.7 µM): 15%
growth inhibition [6, 17]: 45%
growth inhibition ([6]; at 11.0 µM): -18%
growth inhibition ([6]; at 33.0 µM): 98% (active)
growth inhibition [6, 18]: 30%
growth inhibition ([6]; at 50.0 µM): 92.5% (active)
growth inhibition ([6]; at 100.0 µM): 98% (active)
growth inhibition ([7]; at 1.2 µM): -22%
growth inhibition ([7]; at 3.7 µM): -21%
growth inhibition ([7]; at 11.0 µM): -19%
growth inhibition ([7]; at 33.0 µM): 97% (active)
growth inhibition ([7]; at 100.0 µM): 97% (active)
growth inhibition [8, 17]: -68%
growth inhibition [8, 18]: 98% (active)
growth inhibition ([8]; at 50.0 µM): 93% (active)
growth inhibition ([9]; at 1.2 µM): 17%
growth inhibition ([9]; at 3.7 µM): 11%
growth inhibition ([9]; at 11.0 µM): 28%
growth inhibition ([9]; at 33.0 µM): 98% (active)
growth inhibition ([9]; at 100.0 µM): 97% (active)
growth inhibition [10, 17]: 42%
growth inhibition [10, 18]: 96% (active)
growth inhibition ([10]; at 50.0 µM): 90% (active)
growth inhibition ([11]; at 1.2 µM): 0%
growth inhibition ([11]; at 3.7 µM): 14%
growth inhibition [11, 17]: -10%
growth inhibition ([11]; at 11.0 µM): 14%
growth inhibition ([11]; at 33.0 µM): 97% (active)
growth inhibition [11, 18]: 97% (active)
growth inhibition ([11]; at 50.0 µM): 91% (active)
growth inhibition ([11]; at 100.0 µM): 96% (active)
growth inhibition ([12]; at 1.2 µM): -7%
growth inhibition ([12]; at 3.7 µM): -1%
growth inhibition ([12]; at 11.0 µM): -24%
growth inhibition ([12]; at 33.0 µM): 98% (active)
growth inhibition ([12]; at 100.0 µM): 97% (active)
growth inhibition ([13]; at 1.2 µM): -16%
growth inhibition ([13]; at 3.7 µM): -16%
growth inhibition ([13]; at 11.0 µM): -17%
growth inhibition ([13]; at 33.0 µM): 97% (active)
growth inhibition ([13]; at 100.0 µM): 97% (active)
growth inhibition ([14]; at 1.2 µM): -3%
growth inhibition ([14]; at 3.7 µM): -11%
growth inhibition ([14]; at 11.0 µM): -15%
growth inhibition ([14]; at 33.0 µM): 97% (active)
growth inhibition ([14]; at 100.0 µM): 96% (active)
growth inhibition [15, 17]: 26%
growth inhibition [15, 18]: 27%
growth inhibition ([15]; at 50.0 µM): 91.3% (active)
growth inhibition ([16]; at 1.2 µM): -1%
growth inhibition ([16]; at 3.7 µM): 7%
growth inhibition ([16]; at 11.0 µM): -13%
growth inhibition ([16]; at 33.0 µM): 97% (active)
growth inhibition ([16]; at 100.0 µM): 97% (active)

Clc1ccc(/C(=C\c2ccccc2)Cn2ccnc2)cc1
growth inhibition ([1]; at 1.2 µM): 18%
growth inhibition ([1]; at 3.7 µM): 34%
growth inhibition ([1]; at 11.0 µM): 53%
growth inhibition ([1]; at 33.0 µM): 86% (active)
growth inhibition ([1]; at 100.0 µM): 76% (active)
growth inhibition ([2]; at 1.2 µM): 9%
growth inhibition ([2]; at 3.7 µM): 12%
growth inhibition ([2]; at 11.0 µM): 28%
growth inhibition ([2]; at 33.0 µM): 20%
growth inhibition ([2]; at 100.0 µM): 39%
growth inhibition ([3]; at 1.2 µM): 26%
growth inhibition ([3]; at 3.7 µM): 54%
growth inhibition ([3]; at 11.0 µM): 92% (active)
growth inhibition ([3]; at 33.0 µM): 95% (active)
growth inhibition ([3]; at 100.0 µM): 96% (active)
growth inhibition ([4]; at 1.2 µM): 14%
growth inhibition ([4]; at 3.7 µM): 22%
growth inhibition ([4]; at 11.0 µM): 60%
growth inhibition ([4]; at 33.0 µM): 71% (active)
growth inhibition ([4]; at 100.0 µM): 87% (active)
growth inhibition ([5]; at 1.2 µM): 22%
growth inhibition ([5]; at 3.7 µM): 34%
growth inhibition [5, 17]: 52%
growth inhibition ([5]; at 11.0 µM): 54%
growth inhibition ([5]; at 33.0 µM): 84% (active)
growth inhibition [5, 18]: 92% (active)
growth inhibition ([5]; at 50.0 µM): 79% (active)
growth inhibition ([5]; at 100.0 µM): 85% (active)
growth inhibition ([6]; at 1.2 µM): 11%
growth inhibition ([6]; at 3.7 µM): 21%
growth inhibition [6, 17]: -14%
growth inhibition ([6]; at 11.0 µM): 37%
growth inhibition ([6]; at 33.0 µM): 54%
growth inhibition [6, 18]: 88% (active)
growth inhibition ([6]; at 50.0 µM): 82.3% (active)
growth inhibition ([6]; at 100.0 µM): 67%
growth inhibition ([7]; at 1.2 µM): 38%
growth inhibition ([7]; at 3.7 µM): 51%
growth inhibition ([7]; at 11.0 µM): 68%
growth inhibition ([7]; at 33.0 µM): 81% (active)
growth inhibition ([7]; at 100.0 µM): 80% (active)
growth inhibition [8, 17]: 30%
growth inhibition [8, 18]: 95% (active)
growth inhibition ([8]; at 50.0 µM): 79.7% (active)
growth inhibition ([9]; at 1.2 µM): 11%
growth inhibition ([9]; at 3.7 µM): 21%
growth inhibition ([9]; at 11.0 µM): 48%
growth inhibition ([9]; at 33.0 µM): 75% (active)
growth inhibition ([9]; at 100.0 µM): 74% (active)
growth inhibition [10, 17]: 26%
growth inhibition [10, 18]: 92% (active)
growth inhibition ([10]; at 50.0 µM): 73.2% (active)
growth inhibition ([11]; at 1.2 µM): 10%
growth inhibition ([11]; at 3.7 µM): 32%
growth inhibition [11, 17]: 51%
growth inhibition ([11]; at 11.0 µM): 44%
growth inhibition ([11]; at 33.0 µM): 72% (active)
growth inhibition [11, 18]: 97% (active)
growth inhibition ([11]; at 50.0 µM): 88.2% (active)
growth inhibition ([11]; at 100.0 µM): 89% (active)
growth inhibition ([12]; at 1.2 µM): 20%
growth inhibition ([12]; at 3.7 µM): 29%
growth inhibition ([12]; at 11.0 µM): 46%
growth inhibition ([12]; at 33.0 µM): 54%
growth inhibition ([12]; at 100.0 µM): 77% (active)
growth inhibition ([13]; at 1.2 µM): 5%
growth inhibition ([13]; at 3.7 µM): 19%
growth inhibition ([13]; at 11.0 µM): 39%
growth inhibition ([13]; at 33.0 µM): 51%
growth inhibition ([13]; at 100.0 µM): 74% (active)
growth inhibition ([14]; at 1.2 µM): 44%
growth inhibition ([14]; at 3.7 µM): 54%
growth inhibition ([14]; at 11.0 µM): 69%
growth inhibition ([14]; at 33.0 µM): 90% (active)
growth inhibition ([14]; at 100.0 µM): 83% (active)
growth inhibition [15, 17]: 42%
growth inhibition [15, 18]: 94% (active)
growth inhibition ([15]; at 50.0 µM): 78.6% (active)
growth inhibition ([16]; at 1.2 µM): 46%
growth inhibition ([16]; at 3.7 µM): 64%
growth inhibition ([16]; at 11.0 µM): 81% (active)
growth inhibition ([16]; at 33.0 µM): 93% (active)
growth inhibition ([16]; at 100.0 µM): 92% (active)
